Measured values taken from PubChem BioAssay (NCI).
Where “and” joins values, the source holds several entries; their conditions need not be identical. Equal entries are not always repeated. The panel holds about 83,000 compounds, 20% with a hit somewhere; the sample as a whole holds those more often.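 Treatment: one concentration, 48 hours, 96-well format. Scoring: percent growth, with anything below 10 considered active.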 Calls of active or inactive are those of the source.

Tests used:
Test in all cases: NCI-60 one-dose screen, 48 h (100 = growth as untreated, 0 = no growth, -100 = all killed)
[1] = tested on: T-47D breast
[2] = tested on: BT-549 breast
[3] = tested on: MDA-MB-435 melanoma
[4] = tested on: SW-620 colon
[5] = tested on: MCF7 breast
[6] = tested on: HCT-116 colon
[7] = tested on: HCC-2998 colon
[8] = tested on: KM12 colon

Measured: growth

CC(=O)/C=C/c1ccc(OCc2ccc(Cl)cc2)cc1
inactive: [1]; 10 µM 93.1% | [1]; 100 µM 20.2% | [2]; 10 µM 102% | [2]; 100 µM 38% | [3]; 10 µM 94.5% | [3]; 100 µM 23.1% | [4]; 10 µM 104% | [4]; 100 µM 70.4% | [5]; 10 µM 94.2% | [5]; 100 µM 46% | [6]; 10 µM 90.5% | [6]; 100 µM 46.1% | [7]; 10 µM 101% | [7]; 100 µM 60.4% | [8]; 10 µM 93.9% | [8]; 100 µM 35.3%

C=C1CC[C@@H]2[C@](C)(COC(C)=O)[C@H](OC(C)=O)CC[C@@]2(C)[C@@H]1CC(Nc1ccc(S(=O)(=O)Nc2nccs2)cc1)C1=CCOC1=O (some centres not stated)
active: [2]; 10 µM unless noted -23.5% | [3]; 10 µM unless noted -8.31% | [4]; 10 µM unless noted -72.7% | [5]; 10 µM unless noted -21.3% | [6]; 10 µM unless noted -30.4% | [8]; 10 µM unless noted -0.895%
inactive: [1]; 10 µM unless noted 34.6% | [7]; 10 µM unless noted 54.2%

N#Cc1c(N)nnn1Cc1cc(=O)oc2ccc(O)cc12
inactive: [1]; 10 µM unless noted 98% | [2]; 10 µM unless noted 111% | [3]; 10 µM unless noted 105% | [4]; 10 µM unless noted 104% | [5]; 10 µM unless noted 96.8% | [6]; 10 µM unless noted 89.3% | [7]; 10 µM unless noted 110% | [8]; 10 µM unless noted 107%

O=C(/C=C/c1cccc(Oc2ccc(Cl)cc2)c1)c1ccccc1
inactive: [1]; 10 µM 77% | [2]; 10 µM 102% | [3]; 10 µM 94.8% | [4]; 10 µM 19.7% | [5]; 10 µM 11.5% | [6]; 10 µM 55.9% | [7]; 10 µM 107% | [8]; 10 µM 75.3%
active: [1]; 100 µM -72% | [2]; 100 µM -61.3% | [3]; 100 µM -84.8% | [4]; 100 µM -69.7% | [5]; 100 µM -45.3% | [6]; 100 µM -82.2% | [7]; 100 µM -97.8% | [8]; 100 µM -76.8%

CCCc1cc(C(N)=S)ccn1
inactive: [1]; 10 µM unless noted 105% | [2]; 10 µM unless noted 98.1% | [3]; 10 µM unless noted 105% | [4]; 10 µM unless noted 107% | [5]; 10 µM unless noted 108% | [6]; 10 µM unless noted 95.8% | [7]; 10 µM unless noted 108%

CCN(Cc1ccccc1)c1ccc(/C=C2\COc3ccccc3C2=O)cc1
inactive: [1]; 10 µM 78.3% | [1]; 100 µM 12.3% | [2]; 10 µM 95.6% | [2]; 100 µM 16.3% | [3]; 10 µM 95.7% | [4]; 10 µM 87.4% | [4]; 100 µM 28.1% | [5]; 10 µM 81.5% | [5]; 100 µM 17.5% | [7]; 10 µM 102% | [7]; 100 µM 66.8% | [8]; 10 µM 98.3% | [8]; 100 µM 21.8%
active: [3]; 100 µM -44.7%

CCCO/N=C/c1ccccn1
inactive: [1]; 10 µM unless noted 107% and 93.9% | [2]; 10 µM unless noted 90.8% | [3]; 10 µM unless noted 107% and 105% | [4]; 10 µM unless noted 102% and 110% | [5]; 10 µM unless noted 89.2% and 92.4% | [6]; 10 µM unless noted 102% | [7]; 10 µM unless noted 110% and 105% | [8]; 10 µM unless noted 101% and 103%

CC(=O)/C=C/c1ccc(OCc2ccc(C(C)(C)C)cc2)cc1
inactive: [1]; 10 µM 52.8% | [2]; 10 µM 103% | [2]; 100 µM 21.3% | [3]; 10 µM 78.4% | [3]; 100 µM 39.5% | [4]; 10 µM 72.1% | [4]; 100 µM 38.6% | [5]; 10 µM 66.6% | [5]; 100 µM 41.8% | [6]; 10 µM 68.9% | [6]; 100 µM 25.3% | [7]; 10 µM 92.1% | [7]; 100 µM 86.8% | [8]; 10 µM 82.9% | [8]; 100 µM 32.1%
active: [1]; 100 µM 5.88%

CC1=CC(C)(C)NC(=S)N1c1ccc(Cl)cc1
inactive: [1]; 10 µM unless noted 92.8% and 87.2% | [2]; 10 µM unless noted 99.1% and 110% | [3]; 10 µM unless noted 101% and 117% | [4]; 10 µM unless noted 100% and 115% | [5]; 10 µM unless noted 101% and 97.3% | [6]; 10 µM unless noted 99.6% and 89% | [7]; 10 µM unless noted 105% and 100% | [8]; 10 µM unless noted 101% and 105%

S=c1nc(CS)[nH]c2ccccc12
inactive: [1]; 10 µM unless noted 109% | [2]; 10 µM unless noted 101% | [3]; 10 µM unless noted 101% | [4]; 10 µM unless noted 98.5% | [5]; 10 µM unless noted 79.6% | [6]; 10 µM unless noted 100% | [7]; 10 µM unless noted 110% | [8]; 10 µM unless noted 100%

C=C(c1ccc(C(=O)O)cc1)c1cc2c(cc1C)C(C)(C)CCC2(C)C
inactive: [1]; 10 µM unless noted 93.8% and 75.7% | [2]; 10 µM unless noted 55.4% | [3]; 10 µM unless noted 95.9% and 84% | [4]; 10 µM unless noted 113% and 97.6% | [5]; 10 µM unless noted 75.9% and 63.6% | [6]; 10 µM unless noted 71.3% and 50% | [7]; 10 µM unless noted 78.6% and 76.1% | [8]; 10 µM unless noted 59.2% and 36.3%
